The full data set covers some 8,800 targets. This sample favours those with a hit. About 0.5% of all pairs of compound and target were hits.
What was measured:
Test in all cases: log2 fold change, soluble protein after heating vs DMSO (PISA); higher = thermal stabilisation; K562 lysate, 10 uM; active = over 0.2 and 3.5 SD of the protein, either way, in both replicates (recomputed)
alvocidib = compound: CN1CC[C@H](c2c(O)cc(O)c3c(=O)cc(-c4ccccc4Cl)oc23)[C@H](O)C1 [alvocidib]
How it was run: (§1)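 K562 pellets were dounce-homogenised in PBS pH 7.4 containing 1 mM MgCl2, and the crude extract, at 1 mg/mL protein, was exposed to 10 μM compound for 30 min. Aliquots were heated for 3 min across 48°C-58°C, pooled, brought to 0.5% NP-40 at 4°C and spun at 21,000xg for 90 min, with the supernatant taken as soluble protein. TMTpro 16plex LC-MS/MS with equalised channel sums quantified that protein. Values are log-two fold changes in thermal stability relative to solvent controls, taken from duplicates.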

Tubastatin A = compound: CN1CCc2c(c3ccccc3n2Cc2ccc(C(=O)NO)cc2)C1 [Tubastatin A]
How it was run: as §1

[1] = compound: CNC(=O)C1=CC=CC=C1NC2=NC(=NC=C2Cl)NC3=C(C=C(C=C3)N4CCOCC4)OC
How it was run: as §1

defactinib = compound: CNC(=O)c1ccc(Nc2ncc(C(F)(F)F)c(NCc3nccnc3N(C)S(C)(=O)=O)n2)cc1 [defactinib]
How it was run: as §1

[2] = compound: CNc1nc(-c2ccc3c(N)n[nH]c3c2)cc(N2C[C@@H](C(=O)NC3CCCCC3)CC[C@H]2C)n1
How it was run: as §1

encorafenib = compound: COC(=O)N[C@@H](C)CNc1nccc(-c2cn(C(C)C)nc2-c2cc(Cl)cc(NS(C)(=O)=O)c2F)n1 [encorafenib]
How it was run: as §1

[3] = compound: COC(=O)[C@H](CCSC)NC(=O)C1=C(C=C(C=C1)NC[C@H](CS)N)C2=CC=CC=C2
How it was run: as §1

alisertib = compound: COc1cc(Nc2ncc3c(n2)-c2ccc(Cl)cc2C(c2c(F)cccc2OC)=NC3)ccc1C(=O)O [alisertib]
How it was run: as §1

[4] = compound: COc1cc2nc(-c3cc(F)ccc3O)nc(N[C@@H]3CNC[C@H]3C(C)(C)O)c2cc1OC
How it was run: as §1

gefitinib = compound: COc1cc2ncnc(Nc3ccc(F)c(Cl)c3)c2cc1OCCCN1CCOCC1 [gefitinib]
How it was run: as §1

lapatinib = compound: CS(=O)(=O)CCNCc1ccc(-c2ccc3ncnc(Nc4ccc(OCc5cccc(F)c5)c(Cl)c4)c3c2)o1 [lapatinib]
How it was run: as §1

pictilisib = compound: CS(=O)(=O)N1CCN(Cc2cc3nc(-c4cccc5[nH]ncc45)nc(N4CCOCC4)c3s2)CC1 [pictilisib]
How it was run: as §1

crizotinib = compound: C[C@@H](Oc1cc(-c2cnn(C3CCNCC3)c2)cnc1N)c1c(Cl)ccc(F)c1Cl [crizotinib]
How it was run: as §1

[5] = compound: C[C@H](C1=CC=C(C=C1)C(=O)NC2=C3C=CNC3=NC=C2)N
How it was run: as §1

duvelisib = compound: C[C@H](Nc1ncnc2nc[nH]c12)c1cc2cccc(Cl)c2c(=O)n1-c1ccccc1 [duvelisib]
How it was run: as §1

gandotinib = compound: Cc1cc(Nc2cc(CN3CCOCC3)c3nc(C)c(Cc4ccc(Cl)cc4F)n3n2)n[nH]1 [gandotinib]
How it was run: as §1

tozasertib = compound: Cc1cc(Nc2cc(N3CCN(C)CC3)nc(Sc3ccc(NC(=O)C4CC4)cc3)n2)n[nH]1 [tozasertib]
How it was run: as §1

doramapimod = compound: Cc1ccc(-n2nc(C(C)(C)C)cc2NC(=O)Nc2ccc(OCCN3CCOCC3)c3ccccc23)cc1 [doramapimod]
How it was run: as §1

bafetinib = compound: Cc1ccc(NC(=O)c2ccc(CN3CC[C@H](N(C)C)C3)c(C(F)(F)F)c2)cc1Nc1nccc(-c2cncnc2)n1 [bafetinib]
How it was run: as §1

[6] = compound: Cc1cccc(CC(=O)N2CCc3c2ccc(-c2cn(C)c4ncnc(N)c24)c3F)n1
How it was run: as §1

Measured: log2 fold change

OARD1 (UniProt Q9Y530)
UniProt Q9Y530, sequence (Q9Y530 whole entry, looked up): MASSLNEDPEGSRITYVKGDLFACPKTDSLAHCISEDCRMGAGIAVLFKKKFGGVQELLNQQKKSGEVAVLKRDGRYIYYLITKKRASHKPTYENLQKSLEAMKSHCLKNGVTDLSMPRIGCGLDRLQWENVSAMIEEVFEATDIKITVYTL
inactive: alvocidib -0.003 | Tubastatin A -0.097 | [1] 0 | defactinib 0.037 | [2] -0.11 | encorafenib 0.011 | [3] 0.018 | alisertib 0.011 | [4] 0.028 | gefitinib -0.014 | lapatinib -0.001 | pictilisib -0.011 | crizotinib -0.003 | [5] -0.022 | duvelisib -0.015 | gandotinib -0.012 | tozasertib 0.042 | doramapimod 0.035 | bafetinib -0.023 | [6] 0.037

MTMR6 (UniProt Q9Y217)
UniProt Q9Y217, sequence (Q9Y217 whole entry, looked up): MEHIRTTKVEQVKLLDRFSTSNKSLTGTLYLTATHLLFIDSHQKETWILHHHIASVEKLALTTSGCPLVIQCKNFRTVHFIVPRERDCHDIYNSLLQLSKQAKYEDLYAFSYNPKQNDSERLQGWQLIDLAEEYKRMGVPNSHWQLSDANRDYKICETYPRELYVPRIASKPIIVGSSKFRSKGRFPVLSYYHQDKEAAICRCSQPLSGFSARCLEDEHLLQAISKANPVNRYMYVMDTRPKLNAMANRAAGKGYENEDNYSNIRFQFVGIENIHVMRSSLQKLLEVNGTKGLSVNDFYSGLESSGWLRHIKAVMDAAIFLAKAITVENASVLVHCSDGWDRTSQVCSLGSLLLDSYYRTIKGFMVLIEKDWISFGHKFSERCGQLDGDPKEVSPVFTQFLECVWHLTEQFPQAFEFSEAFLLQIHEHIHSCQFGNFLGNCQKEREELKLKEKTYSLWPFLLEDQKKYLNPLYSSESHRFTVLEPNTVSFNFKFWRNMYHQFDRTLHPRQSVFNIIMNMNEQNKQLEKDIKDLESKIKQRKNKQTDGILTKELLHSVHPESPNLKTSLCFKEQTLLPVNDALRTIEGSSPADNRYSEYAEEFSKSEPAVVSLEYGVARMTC
inactive: alvocidib -0.034 | Tubastatin A -0.019 | [1] 0 | defactinib -0.042 | [2] -0.047 | encorafenib 0.028 | [3] -0.092 | alisertib 0.022 | [4] 0.004 | gefitinib -0.053 | lapatinib 0.017 | pictilisib 0.025 | crizotinib -0.037 | [5] 0.071 | duvelisib 0.02 | gandotinib -0.024 | tozasertib 0.014 | doramapimod 0.056 | bafetinib 0.001 | [6] -0.113

NPLOC4 isoform 2 (UniProt Q8TAT6)
inactive: alvocidib -0.06 | Tubastatin A 0.013 | [1] 0.019 | defactinib -0.007 | [2] 0.043 | encorafenib 0.021 | [3] 0.016 | alisertib 0.004 | [4] -0.007 | gefitinib -0.018 | lapatinib 0.022 | pictilisib 0.003 | crizotinib -0.023 | [5] -0.087 | duvelisib 0.01 | gandotinib 0.046 | tozasertib -0.003 | doramapimod 0.056 | bafetinib -0.019 | [6] 0.007

PAN2 isoform 2 (UniProt Q504Q3)
UniProt Q504Q3, sequence (Q504Q3 whole entry, looked up): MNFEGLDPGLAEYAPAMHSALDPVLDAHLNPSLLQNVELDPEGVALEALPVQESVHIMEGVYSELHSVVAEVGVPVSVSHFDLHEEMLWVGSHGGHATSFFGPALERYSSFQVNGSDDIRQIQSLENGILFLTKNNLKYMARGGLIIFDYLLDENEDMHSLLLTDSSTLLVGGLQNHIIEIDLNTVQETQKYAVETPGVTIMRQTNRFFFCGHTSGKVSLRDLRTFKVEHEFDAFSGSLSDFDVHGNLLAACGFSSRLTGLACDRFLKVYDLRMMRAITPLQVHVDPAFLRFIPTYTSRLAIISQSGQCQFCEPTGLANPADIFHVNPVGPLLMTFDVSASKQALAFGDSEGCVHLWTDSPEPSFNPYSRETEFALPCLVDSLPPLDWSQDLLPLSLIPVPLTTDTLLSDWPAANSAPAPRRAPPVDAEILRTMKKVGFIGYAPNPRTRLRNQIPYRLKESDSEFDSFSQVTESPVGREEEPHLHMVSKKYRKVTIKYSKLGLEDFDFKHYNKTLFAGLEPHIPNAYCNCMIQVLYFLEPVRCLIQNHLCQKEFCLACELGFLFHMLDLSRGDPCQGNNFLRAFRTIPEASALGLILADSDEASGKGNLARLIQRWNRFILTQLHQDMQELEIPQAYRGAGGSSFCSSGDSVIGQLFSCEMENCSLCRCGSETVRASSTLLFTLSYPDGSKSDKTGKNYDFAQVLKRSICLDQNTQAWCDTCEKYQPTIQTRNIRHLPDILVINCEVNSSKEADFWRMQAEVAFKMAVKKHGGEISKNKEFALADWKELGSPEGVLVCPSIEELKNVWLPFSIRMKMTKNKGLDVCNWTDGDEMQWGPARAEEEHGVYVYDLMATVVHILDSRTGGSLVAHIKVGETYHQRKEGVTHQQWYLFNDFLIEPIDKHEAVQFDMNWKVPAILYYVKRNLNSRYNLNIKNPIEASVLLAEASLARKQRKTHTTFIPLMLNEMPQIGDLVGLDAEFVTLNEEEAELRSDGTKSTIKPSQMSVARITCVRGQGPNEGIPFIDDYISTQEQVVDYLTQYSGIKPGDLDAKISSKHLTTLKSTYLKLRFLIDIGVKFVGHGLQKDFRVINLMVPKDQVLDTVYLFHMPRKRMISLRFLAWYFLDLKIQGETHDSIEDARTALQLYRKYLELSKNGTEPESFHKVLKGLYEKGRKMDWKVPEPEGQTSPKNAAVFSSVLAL
active: tozasertib 0.27
inactive: alvocidib -0.023 | Tubastatin A -0.025 | [1] -0.018 | defactinib -0.099 | [2] -0.046 | encorafenib 0.08 | [3] -0.041 | alisertib 0 | [4] -0.043 | gefitinib -0.044 | lapatinib -0.044 | pictilisib 0.045 | crizotinib -0.085 | [5] 0.003 | duvelisib 0.041 | gandotinib -0.053 | doramapimod 0.09 | bafetinib -0.108 | [6] 0.084

NAA30 (UniProt Q147X3)
inactive: alvocidib -0.03 | Tubastatin A 0.051 | [1] -0.023 | defactinib 0.002 | [2] 0.023 | encorafenib -0.032 | [3] 0.008 | alisertib 0.039 | [4] -0.066 | gefitinib 0.015 | lapatinib -0.021 | pictilisib -0.028 | crizotinib -0.01 | [5] -0.025 | duvelisib -0.037 | gandotinib 0.012 | tozasertib 0.015 | doramapimod -0.028 | bafetinib 0.042 | [6] 0.06

NOSTRIN (UniProt Q8IVI9)
UniProt Q8IVI9, sequence (Q8IVI9 whole entry, looked up): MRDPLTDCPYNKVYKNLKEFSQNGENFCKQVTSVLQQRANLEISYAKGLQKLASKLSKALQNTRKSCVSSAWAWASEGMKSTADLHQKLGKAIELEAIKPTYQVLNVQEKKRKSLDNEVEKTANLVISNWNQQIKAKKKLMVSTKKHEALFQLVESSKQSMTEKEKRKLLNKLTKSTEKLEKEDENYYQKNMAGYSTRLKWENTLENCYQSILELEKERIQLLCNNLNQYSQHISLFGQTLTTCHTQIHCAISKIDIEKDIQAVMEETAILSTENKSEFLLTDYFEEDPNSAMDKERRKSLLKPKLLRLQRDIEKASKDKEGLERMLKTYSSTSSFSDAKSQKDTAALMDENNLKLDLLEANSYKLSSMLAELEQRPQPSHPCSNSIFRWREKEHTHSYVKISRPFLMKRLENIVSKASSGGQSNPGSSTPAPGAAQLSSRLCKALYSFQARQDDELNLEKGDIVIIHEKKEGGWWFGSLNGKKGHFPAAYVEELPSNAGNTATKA
active: Tubastatin A -0.35
inactive: alvocidib -0.009 | [1] 0.027 | defactinib 0.07 | [2] 0.061 | encorafenib -0.112 | [3] 0.11 | alisertib -0.019 | [4] 0 | gefitinib 0.004 | lapatinib -0.022 | pictilisib -0.011 | crizotinib 0.06 | [5] 0.017 | duvelisib 0.047 | gandotinib -0.047 | tozasertib 0.058 | doramapimod -0.03 | bafetinib -0.078 | [6] -0.012

NDC1 (UniProt Q9BTX1)
UniProt Q9BTX1, sequence (Q9BTX1 whole entry, looked up): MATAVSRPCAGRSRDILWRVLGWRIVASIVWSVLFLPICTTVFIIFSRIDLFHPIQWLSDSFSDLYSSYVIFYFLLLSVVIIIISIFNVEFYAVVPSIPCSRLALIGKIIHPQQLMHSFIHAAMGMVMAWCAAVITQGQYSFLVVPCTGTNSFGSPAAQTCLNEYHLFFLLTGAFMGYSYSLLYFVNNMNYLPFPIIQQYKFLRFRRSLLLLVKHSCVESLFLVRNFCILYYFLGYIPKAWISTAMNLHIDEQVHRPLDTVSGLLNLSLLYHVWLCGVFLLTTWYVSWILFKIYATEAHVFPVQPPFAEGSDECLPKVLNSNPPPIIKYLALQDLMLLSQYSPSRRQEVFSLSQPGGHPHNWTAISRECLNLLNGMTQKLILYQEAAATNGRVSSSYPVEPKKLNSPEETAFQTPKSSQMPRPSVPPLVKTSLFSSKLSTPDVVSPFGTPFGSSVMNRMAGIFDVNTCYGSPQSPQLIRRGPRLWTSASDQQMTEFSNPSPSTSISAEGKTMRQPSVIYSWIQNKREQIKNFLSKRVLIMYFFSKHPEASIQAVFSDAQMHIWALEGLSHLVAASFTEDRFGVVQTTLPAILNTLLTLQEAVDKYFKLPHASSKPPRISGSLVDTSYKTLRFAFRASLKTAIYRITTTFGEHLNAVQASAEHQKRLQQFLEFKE
inactive: alvocidib -0.131 | Tubastatin A -0.046 | [1] -0.001 | defactinib -0.058 | [2] -0.044 | encorafenib 0.03 | alisertib 0.011 | [4] 0.047 | gefitinib -0.031 | lapatinib -0.087 | pictilisib -0.012 | crizotinib -0.027 | duvelisib -0.044 | gandotinib 0.185 | tozasertib -0.01 | doramapimod -0.001 | bafetinib -0.066
active: [3] -0.297 | [5] -0.333 | [6] 0.296

MYD88 isoform 6 (UniProt Q99836)
UniProt Q99836, sequence (Q99836 whole entry, looked up): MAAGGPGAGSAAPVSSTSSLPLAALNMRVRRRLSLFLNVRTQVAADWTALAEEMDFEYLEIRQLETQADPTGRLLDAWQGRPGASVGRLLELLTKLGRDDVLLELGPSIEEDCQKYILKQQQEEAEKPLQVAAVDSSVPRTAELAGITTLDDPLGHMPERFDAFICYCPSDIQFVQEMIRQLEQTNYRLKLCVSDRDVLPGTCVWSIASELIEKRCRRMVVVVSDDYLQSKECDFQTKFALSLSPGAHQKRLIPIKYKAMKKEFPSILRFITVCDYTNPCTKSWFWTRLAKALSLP
inactive: alvocidib 0 | Tubastatin A -0.216 | [1] -0.006 | defactinib 0.013 | [2] 0.001 | encorafenib 0.003 | [3] -0.003 | alisertib 0.021 | [4] -0.005 | gefitinib -0.039 | lapatinib 0.014 | pictilisib -0.006 | crizotinib -0.007 | [5] -0.032 | duvelisib 0.03 | gandotinib -0.009 | tozasertib 0.068 | doramapimod 0.019 | bafetinib -0.018 | [6] 0

ORC3 isoform 2 (UniProt Q9UBD5)
UniProt Q9UBD5, sequence (Q9UBD5 whole entry, looked up): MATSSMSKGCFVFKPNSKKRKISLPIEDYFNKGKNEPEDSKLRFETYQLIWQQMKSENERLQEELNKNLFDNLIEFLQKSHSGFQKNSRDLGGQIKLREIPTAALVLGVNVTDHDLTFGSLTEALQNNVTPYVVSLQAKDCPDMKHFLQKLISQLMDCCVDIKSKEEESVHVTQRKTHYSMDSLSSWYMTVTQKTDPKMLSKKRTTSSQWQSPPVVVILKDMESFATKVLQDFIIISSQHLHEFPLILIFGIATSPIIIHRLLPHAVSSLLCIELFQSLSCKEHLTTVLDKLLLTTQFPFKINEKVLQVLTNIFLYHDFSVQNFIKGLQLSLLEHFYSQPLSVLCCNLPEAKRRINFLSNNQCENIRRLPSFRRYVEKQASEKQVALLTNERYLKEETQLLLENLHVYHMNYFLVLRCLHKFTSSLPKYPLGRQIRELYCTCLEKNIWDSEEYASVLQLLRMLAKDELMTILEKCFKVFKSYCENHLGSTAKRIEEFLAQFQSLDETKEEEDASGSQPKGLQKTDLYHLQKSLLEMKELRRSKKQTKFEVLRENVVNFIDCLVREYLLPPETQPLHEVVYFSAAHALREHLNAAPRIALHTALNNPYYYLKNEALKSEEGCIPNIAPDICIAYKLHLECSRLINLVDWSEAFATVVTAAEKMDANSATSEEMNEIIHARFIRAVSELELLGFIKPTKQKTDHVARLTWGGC
inactive: alvocidib 0.006 | Tubastatin A -0.155 | [1] 0.007 | defactinib 0.022 | [2] 0.035 | encorafenib 0.02 | [3] 0.15 | alisertib 0.001 | [4] -0.009 | gefitinib -0.019 | lapatinib -0.014 | pictilisib -0.011 | crizotinib -0.119 | [5] -0.008 | duvelisib -0.025 | gandotinib -0.097 | tozasertib -0.024 | doramapimod -0.009 | bafetinib -0.046 | [6] 0.001

PAIP2 (UniProt Q9BPZ3)
UniProt Q9BPZ3, sequence (Q9BPZ3 whole entry, looked up): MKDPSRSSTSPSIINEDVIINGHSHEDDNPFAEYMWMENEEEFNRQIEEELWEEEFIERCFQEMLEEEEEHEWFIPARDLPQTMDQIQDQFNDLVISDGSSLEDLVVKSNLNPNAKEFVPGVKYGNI
inactive: alvocidib 0.009 | Tubastatin A 0.045 | [1] -0.03 | defactinib -0.056 | [2] 0.037 | encorafenib -0.092 | [3] 0.071 | alisertib -0.038 | [4] -0.049 | gefitinib -0.019 | lapatinib 0.013 | pictilisib -0.036 | crizotinib 0.021 | [5] -0.008 | duvelisib -0.04 | gandotinib 0.022 | tozasertib 0.035 | doramapimod 0.043 | bafetinib 0.073 | [6] 0.02

MT-CYB (UniProt P00156)
UniProt P00156, sequence (P00156 whole entry, looked up): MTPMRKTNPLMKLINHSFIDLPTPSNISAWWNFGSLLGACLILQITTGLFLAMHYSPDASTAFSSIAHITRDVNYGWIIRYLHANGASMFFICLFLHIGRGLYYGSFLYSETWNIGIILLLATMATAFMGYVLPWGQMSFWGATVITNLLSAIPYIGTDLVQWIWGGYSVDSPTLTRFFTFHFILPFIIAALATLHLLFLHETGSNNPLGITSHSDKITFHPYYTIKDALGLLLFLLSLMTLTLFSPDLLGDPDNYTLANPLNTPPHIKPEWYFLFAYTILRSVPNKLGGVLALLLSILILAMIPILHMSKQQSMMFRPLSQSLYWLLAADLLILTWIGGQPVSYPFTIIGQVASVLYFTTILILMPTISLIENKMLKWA
inactive: alvocidib -0.326 | Tubastatin A 0.078 | [1] -0.027 | defactinib 0.091 | [2] 0.129 | encorafenib 0.036 | [3] -0.093 | alisertib -0.131 | [4] 0.062 | gefitinib 0.102 | lapatinib -0.054 | pictilisib -0.025 | crizotinib -0.126 | duvelisib 0.094 | tozasertib -0.074 | doramapimod -0.05 | bafetinib 0.05 | [6] 0.385
active: [5] -0.856 | gandotinib 0.568

N6AMT1 (UniProt Q9Y5N5)
UniProt Q9Y5N5, sequence (Q9Y5N5 whole entry, looked up, one chain of several): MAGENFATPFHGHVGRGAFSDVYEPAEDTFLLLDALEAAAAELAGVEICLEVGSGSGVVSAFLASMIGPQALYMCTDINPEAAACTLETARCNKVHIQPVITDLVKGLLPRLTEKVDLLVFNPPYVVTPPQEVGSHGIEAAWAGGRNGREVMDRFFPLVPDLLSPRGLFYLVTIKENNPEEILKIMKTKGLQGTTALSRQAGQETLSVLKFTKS
active: defactinib 0.361 | [5] 0.34
inactive: alvocidib 0.062 | Tubastatin A 0.026 | [1] 0.048 | [2] 0.021 | encorafenib -0.011 | [3] 0.069 | alisertib -0.084 | [4] 0.004 | gefitinib -0.045 | lapatinib -0.018 | pictilisib -0.038 | crizotinib -0.02 | duvelisib -0.017 | gandotinib -0.033 | tozasertib 0.008 | doramapimod 0.014 | bafetinib -0.109 | [6] -0.098

Reference: the supplement of paper PMC10849652
